# In PubChem BioAssay:
# Active and inactive are the calls of the source.
# Assays:
# [1] = compound effects on lung adenocarcinoma cell viability – A549, calcein-AM fluorescence, 48 h, basal, profiling panel (AID 1162); conditions: higher = more signal
# [2] = compound effects on differentiated 3T3-L1 adipocyte viability – cell-based, 3T3-L1 adipocytes, calcein-AM fluorescence, 48 h, basal, profiling panel (AID 1163); conditions: 3T3-L1 adipocytes viability, higher = more signal
# [3] = compound effects on hepatocellular carcinoma cell viability – HepG2, calcein-AM fluorescence, 48 h, basal, profiling panel (AID 1164); conditions: higher = more signal
# [4] = compound effects on multiple myeloma cell viability – MM1S, calcein-AM fluorescence, 48 h, basal, profiling panel (AID 1165); conditions: higher = more signal
# [5] = calcein-AM signal in unstimulated myeloma cells – cell-based, calcein-AM fluorescence, 48 h, PK04 Diversity Set, profiling panel (AID 1166); conditions: RPMI8226 myeloma viability, higher = more signal;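 note: cells grown under basal conditions without added stimulus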
# [6] = JC-1 mitochondrial signal, unstimulated HepG2 cells – cell-based, JC-1 fluorescence, 24 h, 100 nL compound, profiling panel (AID 1167); conditions: HepG2 mitochondrial potential, higher = more signal
# [7] = JC-1 mitochondrial signal, unstimulated adipocytes – cell-based, JC-1 fluorescence, 3T3-L1 adipocytes, 24 h, 100 nL compound, profiling panel (AID 1168); conditions: JC-1 mitochondrial fluorescence, higher = more signal, called active from +8 up or from −8 down
# [8] = JC-1 mitochondrial signal, unstimulated myeloma cells – cell-based, JC-1 fluorescence, RPMI8226, 24 h, 100 nL compound, profiling panel (AID 1169); conditions: JC-1 mitochondrial potential fluorescence, higher = more signal
# [9] = JC-1 mitochondrial signal, unstimulated MM1S myeloma – cell-based, JC-1 fluorescence, 24 h, 100 nL compound, profiling panel (AID 1170); conditions: MM1S mitochondrial potential, higher = more signal
# [10] = resazurin metabolic signal in A549 cells – cell-based, resazurin fluorescence, 24 h, PK04 Diversity Set, profiling panel (AID 1171); conditions: A549 viability, higher = more signal, called active from +8 up or from −8 down
# Note: test concentration not given here.
Structure (SMILES),z-score [1],z-score [2],z-score [3],z-score [4],z-score [5],z-score [6],z-score [7],z-score [8],z-score [9],z-score [10]
O=C1C2C=CC(C(O)c3c(F)cccc3Cl)N(Nc3ccccc3)C2C(=O)N1c1ccccc1 (stereo not given),1.14,-1.4,0.309,-0.474,0.474,-1.41,0.455 (inactive),-0.235,-0.488,-0.0768 (inactive)
CC(=O)NCCCC[C@@H]1NC(=O)[C@@H]2C[C@H](C(=O)NCCCCN(C)C)[C@H](c3cccc(OCCO)c3)N2C1=O,0.0857,-0.749,-0.506,-0.589,-0.486,-0.085,-0.24 (inactive),-0.569,-0.436,0.604 (inactive)
COC(=O)[C@@]1(Cc2ccccc2)[C@H]2c3cc(C(=O)N4CCCC4)n(Cc4nc5ccccc5[nH]4)c3C[C@H]2CN1C(=O)c1ccccc1,-0.579,0.887,-0.537,-2.39,-2.19,1.73,-0.807 (inactive),-0.863,-0.81,-0.178 (inactive)
COc1ccc([Si](C)(C)[C@H]2[C@H](CCO)O[C@@]3(C(=O)N(Cc4ccc(N5C(=O)COc6ccccc65)cc4)c4ccccc43)[C@@H]2C)cc1,-0.525,0.0432,-3.14,-2.36,-4.33,-0.509,1.36 (inactive),-1.07,-2.12,-2.35 (inactive)
C=CC[C@]1(C(=O)NCCCOC)N=C(c2ccc(OCCCO)cc2)O[C@H]1c1ccccc1N=[N+]=[N-],-0.707,0.346,0.0592,-1.78,-1.47,0.111,1.06 (inactive),-0.68,-0.114,0.393 (inactive)
NCCCCCNC(=O)[C@@H]1C[C@@H]2C(=O)N[C@@H](Cc3ccccc3)C(=O)N2[C@@H]1c1cccc(OCCO)c1,-0.349,0.512,-0.442,0.143,-0.371,-1.04,-0.684 (inactive),-0.0752,0.894,-0.403 (inactive)
CC(C)C[C@@H]1NC(=O)[C@H]2C[C@@H](C(=O)NCCCCCCN(C)C)[C@@H](c3ccc(O)cc3)N2C1=O,-1.06,-0.0009,-0.59,0.235,-1.28,-0.438,0.186 (inactive),0.664,-0.601,-0.743 (inactive)
COC(=O)[C@@]1(Cc2ccc(F)cc2)[C@@H]2[C@@H](CC(=O)[C@H]2CC(=O)C(=O)N(C)C)CN1C(=O)c1ccccc1,-0.294,-1.19,0.27,-0.886,-1.73,1.65,-0.554 (inactive),-0.00425,-1.92,-2 (inactive)
C=CCNC(=O)[C@H]1[C@@H]2C(=O)O[C@@H](c3ccccc3)[C@@H](c3ccccc3)N2[C@@H](c2ccc(OCCO)cc2)[C@]12C(=O)N(C(=O)OCCOC)c1ccccc12,0.111,1.47,-0.109,-0.472,-2.66,1.34,0.131 (inactive),-0.562,0.465,-0.918 (inactive)
COC(=O)C(CC#Cc1ccc2c(c1)[C@]1(C(=O)N2)[C@H](c2ccc(O)cc2)N2[C@H](c3ccccc3)[C@H](c3ccccc3)OC(=O)[C@H]2[C@@H]1C(=O)Nc1nc2ccccc2s1)C(=O)OC,1.37,0.72,1.47,0.247,-1.65,-1.44,-0.719 (inactive),-0.712,0.422,-0.351 (inactive)
O=C1O[C@H](c2ccccc2)[C@H](c2ccccc2)N2[C@H]1[C@@H](C(=O)NC[C@H](O)c1ccccc1)[C@]1(C(=O)Nc3ccccc31)[C@H]2c1ccc(OCCO)cc1,-0.425,1.61,-1.41,-2.53,-3.09,-2.29,1.95 (inactive),-1.21,-1.21,-0.333 (inactive)
CN1C(=O)C2C=CC(C(O)c3cc(C(F)(F)F)cc(C(F)(F)F)c3)N(N3CCCCC3)C2C1=O (stereo not given),0.704,0.421,0.499,-1.02,-0.533,-0.672,-0.205 (inactive),0.462,-0.444,0.113 (inactive)
Cc1ccc(S[C@]2(C(=O)NC(C)C)CC(=O)N(Cc3ccccc3Cl)[C@@H]2c2ccc(CO)cc2I)cc1,-0.0542,-0.05,-0.125,-2.71,-1.58,-1.08,-0.443 (inactive),-0.195,-1.6,1.11 (inactive)
[N-]=[N+]=Nc1ccccc1C[C@]1(C(=O)NCC(O)CO)N=C(c2ccc(OCCCO)cc2)O[C@H]1c1ccccc1N=[N+]=[N-] (stereo not given in full),-1.04,-0.676,-1.12,-2.98,-3.14,-0.162,0.153 (inactive),-1.19,-1.3,-1.19 (inactive)
COCCOC(=O)N1C(=O)[C@@]2(c3ccccc31)[C@H](c1ccc(O)cc1)N1[C@H](c3ccccc3)[C@H](c3ccccc3)OC(=O)[C@H]1[C@@H]2C(=O)NC[C@H](O)c1ccccc1,0.205,1.15,0.311,-0.534,-1.99,-1.02,-0.184 (inactive),0.266,-0.142,-1.1 (inactive)
CC[C@@H]1C=C(C(=O)O)[C@H](c2ccco2)N1S(=O)(=O)c1ccc(C)cc1,-0.364,-0.538,0.186,-0.019,-0.29,-0.0247,-1.25 (inactive),0.604,-1.26,-0.68 (inactive)
O=C1OCCC/C=C\[C@H]2OC34C=CCN(c5ccc6ccccc6c5)C(=O)[C@H]3N(CCCCCCO)C(=O)[C@@H]4C12 (stereo not given in full),1.21,0.817,2,1.92,0.254,1.02,0.4 (inactive),-0.967,-0.257,-0.0595 (inactive)
C[N+](C)(C)CCCC[C@@H]1NC(=O)[C@@H]2C[C@H](C(=O)NCCCCCN)[C@H](c3cccc(OCCO)c3)N2C1=O,1.53,0.698,1.45,0.423,0.16,1.03,-0.117 (inactive),0.0947,-0.198,0.0718 (inactive)
O=C1[C@H]2C=C(Br)[C@H](C[C@@H]2OCCCCO)[C@@]12CO2,-0.0982,-1.26,-0.141,-0.723,-2.13,-1.48,0.026 (inactive),-0.88,-0.147,-0.621 (inactive)
O=C(NCc1ccc(F)cc1)[C@H]1C[C@H]2C(=O)N[C@@H](Cc3ccccc3)C(=O)N2[C@H]1c1ccc(O)cc1,0.0416,0.17,0.0329,-0.973,-0.27,1.11,0.672 (inactive),0.736,0.453,0.278 (inactive)
COc1ccc(CCN2C(=O)[C@@]3(Cc4ccccc42)c2ccccc2C(=O)N(Cc2ccccc2C(F)(F)F)[C@H]3c2ccc(CO)cc2)cc1,-0.306,0.885,-0.863,0.122,-1.57,-0.739,-0.753 (inactive),0.923,-1.59,0.639 (inactive)
COc1cc2c(cc1O)C=[N+](Cc1cccc(OC(F)(F)F)c1)CC2,1.45,0.0197,1.2,1.25,0.346,1.01,0.0547 (inactive),0.145,-0.471,-1.68 (inactive)
[N-]=[N+]=Nc1ccccc1[C@H]1OC(c2ccc(OCCCO)cc2)=N[C@@]1(Cc1ccccc1)C(=O)O,1.98,0.276,0.73,-0.0876,-0.532,-0.107,0.222 (inactive),-0.0546,-1.2,-0.724 (inactive)
O=C1O[C@H](c2ccccc2)[C@H](c2ccccc2)N2[C@H]1[C@@H](C(=O)O)[C@]1(C(=O)Nc3ccc(C#CC4=CCCCC4)cc31)[C@H]2c1ccccc1OCCO,-0.986,-1.21,-4.28,-3.3,-4.21,-3.56,1.39 (inactive),-0.935,-1.68,-1.84 (inactive)
C=C(COC)/C(=C/C[C@@H](OC(C)=O)c1ccc(CO)o1)c1cnc2ccccc2c1,-0.11,0.523,-0.856,0.0139,-0.672,-0.733,-0.306 (inactive),-0.33,1.33,-0.874 (inactive)
O=C1NC(=O)C2C1C=CC(C(O)c1ccccc1)N2Nc1ccc(Cl)cc1Cl (stereo not given),0.0862,-0.0715,-1.48,-3.55,-3.28,-3.07,-0.544 (inactive),-1.09,-1.59,-1.92 (inactive)
C=CCNC(=O)[C@@H]1[C@H]2C(=O)O[C@H](c3ccccc3)[C@H](c3ccccc3)N2[C@H](c2ccc(OCCO)cc2)[C@@]12C(=O)Nc1ccc(C#CCCO)cc12,-1.11,0.422,1.27,-0.563,0.256,1.1,0.0466 (inactive),-0.591,-0.183,0.344 (inactive)
CC(C)C[C@H]1NC(=O)[C@@]23C(=O)N[C@@H](Cc4ccccc4)C2[C@H](C)[C@@]2(C)O[C@H]2C3/C=C/C/C=C\CNC(=O)[C@H](Cc2ccccc2)NC1=O (stereo not given in full),-0.278,0.733,-1.03,-0.207,-0.567,0.804,-0.172 (inactive),-1.09,0.687,0.217 (inactive)
CC(C)OC(=O)C=C1C[C@@H](c2ccccc2C(F)(F)F)O[C@@H](c2ccccc2C(F)(F)F)O1,-0.677,-0.984,0.761,0.737,0.217,0.752,0.341 (inactive),0.589,-0.541,1.08 (inactive)
O=C1C[C@]2(c3ccc([N+](=O)[O-])cc3)C(=O)N(CCN3CCOCC3)c3cc(CO)ccc3[C@H]2N1C1CCCCC1,0.648,0.239,1.87,-0.121,0.346,0.756,0.155 (inactive),0.0691,-0.509,-1.17 (inactive)
